High-throughput results (PubChem)
DT40 TDP1 no CPT: qHTS for Inhibitors of human tyrosyl-DNA phosphodiesterase 1 (TDP1): qHTS in cells in absence of CPT; DT40 Tdp1-/- hTDP1 cells, no CPT, ATP luminescence, 48 h; Potency, µM (highest dose often 46.2 µM), most hits filed as inhibitors; actives 15% (n = 420,000); also: nearly all actives have a fitted effect of over 55% in size
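A cellular qHTS used chicken DT40 cells lacking endogenous Tdp1 but carrying stably transfected human TDP1. Compounds were applied without camptothecin, and cell growth kinetics were judged by ATP-dependent luminescence after ≥48 hr.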
SW480 rereplic: inducers of DNA re-replication in SW480 colon cancer cells; SW480 DNA re-replication, Hoechst DNA content imaging, 48 h; Potency, µM (series often up to 46.1 µM), actives largely listed as activators; actives 1.8% (n = 340,000); AID 624297; also: nearly all actives have a fitted effect of over 55% in size
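First, 250 cells per well were seeded. Next, compound or vehicle (23 nL) was pinned in, plates sat 48 hr at 37 C. Finally Hoechst was added for 40 min before fluorescence scanning.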
MCF10A rerep: DNA re-replication induction in MCF 10a cells. MCF 10A DNA re-replication, Hoechst nuclear intensity, 48 h. Potency, µM (top dose mostly 46.1 µM), usual class: activators. actives 2.9% (n = 350,000). AID 624296; also: nearly all actives have a fitted effect of over 50% in size
Chronic BCR inh: blocks chronic active B-cell receptor signaling | ABC-DLBCL IkBa-CBG/CBR reporter, luminescence ratio, 4 h | Potency, µM (highest dose often 46.1 µM), actives largely listed as inhibitors | actives 0.05% (n = 340,000); active = well fitted inhibition curve with a large enough effect in the signal ratio, with a control signal flat, not every such curve was filed as active; inconclusive = small, poorly fitted or top-dose-only effect, or effect the other way, or a change in a side signal; the % refers to the signal ratio
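TMD8 human ABC-DLBCL cells with doxycycline-inducible IκBα–green luciferase fusion and unfused red luciferase, in 0.5% FBS medium; compounds up to 46 uM, 4 h at 37C. Green/red luminescence ratio, filter-overlap corrected, fitted to concentration-response curves.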
DT40 TDP1 CPT: DT40-hTDP1 cell growth loss with CPT; Potency, µM (top dose mostly 46.2 µM), most hits filed as inhibitors; actives 12% (n = 420,000); AID 686979; chicken DT40 Tdp1-/-;hTDP1 cells + 20 nM CPT, ATP luminescence, 48 h; also: nearly all actives have a fitted effect of over 55% in size
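Cell growth measured by CellTiter-Glo luminescence after a minimum 48 h, 37 C compound exposure with 20 nM CPT in Tdp1-knockout DT40 cells stably expressing hTDP1, seeded 400/well; qHTS titration format.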
IL1B secr inh: inhibitors of inflammasome signaling (IL-1 beta secretion); actives 4.7% (n = 360,000); activity change, % at 57.5 µM; THP-1 LPS/ATP IL-1B secretion, AlphaLISA, 16 h; active compounds read low; in the data active = activity change below about -50%; inconclusive = mostly about -30% to -49%
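THP-1 cells pretreated 1 hr with compounds (up to 57.5 uM final), then stimulated with LPS (250 ng/mL final) plus ATP (1.25 mM final); secreted IL-1B measured by AlphaLISA after 16 hr, decreased signal indicating inhibition.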
Hits are given with their value; n = inactive; u = inconclusive; x = no result given. Sampled rows, rich in hits. Any-hit rate of the full collection: about 19%. Unless noted, calls follow the shape of the dose curve; as a rule, active = well fitted curve in the direction sought with a large enough effect; inconclusive = small, poorly fitted or top-dose-only effect, or another doubt; inactive = no such curve, though single readings can be large; an effect the other way counts as inactive or inconclusive.

SMILES | DT40 TDP1 no CPT | SW480 rereplic | MCF10A rerep | Chronic BCR inh | DT40 TDP1 CPT | IL1B secr inh
CCC1=NN(C(=O)c2cccc([N+](=O)[O-])c2)C(O)(c2ccc(C)cc2)C1 (centres undefined) | u | n | n | u | u | n
COc1ccc(-c2csc3ncnc(N4CCN(C(=O)c5ccco5)CC4)c23)cc1 | u | n | n | n | 23.1µM | n
O=C(Cn1c(=O)n(Cc2ccco2)c(=O)c2c3c(sc21)CCCCC3)Nc1ccccc1 | u | n | n | n | n | n
CCCCOCCCNC(=O)C[C@@H]1C[C@@]2(C(=O)OCC)CCCC=C2N(CCc2ccc(OC)c(OC)c2)C1=O | u | x | x | x | 21µM | n
O=c1cc(CN2CCN(CCO)CC2)c2cc3c(cc2o1)CCC3 | n | n | n | n | n | n
C[C@@H]1CN([C@@H](C)CO)S(=O)(=O)c2ccc(Br)cc2O[C@H]1CN(C)C(=O)Nc1ccc2c(c1)OCO2 | u | x | x | x | u | n
CCOc1ccc(NC(=O)Cn2c(=O)cc(C)c3c(C)nn(-c4cccc(Cl)c4C)c32)cc1 | 13µM | x | x | x | 26µM | x
COc1ccc(S(=O)(=O)Nc2c(NC3CCCCC3)c3ccccc3oc2=O)cc1OC | u | n | n | u | u | n
CCC1CCC/C1=N\NC(=O)c1ccccc1C (centres undefined) | n | n | n | x | n | n
O=C(NC(=S)NNC(=O)c1cc2ccccc2cc1O)c1ccco1 | u | u | u | u | u | n
Cc1cc(NC(=O)COC(=O)CNS(=O)(=O)c2c(F)cc(F)cc2Br)no1 | n | n | n | n | n | u
CC(NCCS(=O)(=O)c1ccc(Cl)cc1)c1cccc(Cl)c1 (centres undefined) | u | n | n | n | n | -60
COc1ccc([C@H]2CC(=O)C=C(c3cc(Cl)ccc3OC)C2)cc1 | u | u | u | n | 13µM | n
Cc1cc(O)cc(O)c1-c1onc(C(F)(F)F)c1-c1cscn1 | 10µM | n | n | u | 18µM | n
OC(COc1ccc(-c2ccccc2)cc1)CN1CCCCC1 (centres undefined) | 26µM | x | x | x | u | n
CCc1nc2ccc(C(=O)Nc3ccc(OC)c(OC)c3)cn2c1N(CC)Cc1ccc(OC)c(OC)c1 | u | x | x | x | u | n
CC(C)COc1ccc(-c2nnn(CC(=O)N3CCCC3)n2)cc1 | u | n | n | n | n | n
Cc1ccc(Cl)cc1NC(=O)Cn1nnc2sc3c(c2c1=O)CCC(C(C)(C)C)C3 (centres undefined) | 4.1µM | x | x | x | 7.3µM | x
O=C(O)Cc1sc(Nc2cccc3ccccc23)nc1-c1ccc(Cl)cc1 | n | n | 7.3µM | u | n | n
C/C(=N\NC(=O)COc1ccc(C(C)(C)C)cc1)c1ccc(-n2ccnc2)cc1 | u | u | u | n | u | u
CSCC[C@H]1COC[C@@H](Cc2ccccc2)N1c1ccccc1 | n | x | x | x | n | n
Cc1cccc(NC(=O)Cn2c(=O)oc3ccccc32)c1C | u | n | n | n | u | n
CC(C)CC(O)C1CCN(C(=O)CCc2nnc(-c3ccccc3)o2)CC1 (centres undefined) | n | n | n | n | n | n
COc1ccc(/C=C2\SC(=Nc3ccccc3OC)NC2=O)cc1 | u | u | 3.26µM | u | 23.1µM | u
Cc1ccc(C)c(C(=O)CN2C(=O)c3ccccc3S2(=O)=O)c1 | n | n | u | n | n | n
CCCCNC(=O)CSc1nc2cc3c(cc2c(=O)n1CCCC(=O)NCCc1ccc(OC)c(OC)c1)OCO3 | n | n | n | u | n | n
